The text below walks through data of PubChem BioAssay (NCI).

The panel holds about 83,000 compounds, 20% with a hit somewhere; the sample as a whole holds those more often.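 Treatment: one concentration, 48 hours, 96-well format. Scoring: percent growth, with anything below 10 considered active.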 A number with no mark means an inactive call. Calls of active or inactive are those of the source.

Holding throughout (test): NCI-60 one-dose screen, 48 h (100 = growth as untreated, 0 = no growth, -100 = all killed)
What all share (details): 10 µM unless noted

The subject of test [1] is NCI-H23 lung.
Test [2] deals with NCI-H226 lung.
The test system of test [3] is NCI-H322M lung.
In test [4] the test system is HOP-62 NSCLC.
Test [5] deals with NCI-H460 lung.
Test [6] has as its system HOP-92 NSCLC.
The subject of test [7] is NCI-H522 lung.
In test [8] the test system is A549/ATCC NSCLC.
Test [9] has as its system 786-0 renal.
For test [10], the system named is COLO 205 colon.
Test [11] has as its system DU-145 prostate.
Test [12] relates to K-562 leukemia.
In test [13] the test system is MDA-MB-231 breast.
Test [14] deals with RXF 393 renal.
Test [15] has as its system SF-268 CNS.
Test [16] has as its system SF-295 CNS.
Test [17] deals with SF-539 CNS.
For test [18], the system named is UACC-257 melanoma.
For test [19], the system named is M14 melanoma.
The test system of test [20] is MALME-3M melanoma.

As to `CC1CC2C3CCC4=CC(=O)CCC4(C)C3CCC2(C)C1(O)C(=O)CO` (stereo not drawn), the growth in test [1] is 115%; in test [2], 103%; in [3], 109%; in [4] it was 106%; in test [5], 117%; in test [6], 100%. Also, the growth in test [7] is 92.2%; in test [8], 88.6%; in test [9], 112%; in [10], 117%; in test [11], 130%; in test [12], 98.4%. The growth was 108% in [13]; 122% in [14]; 121% in test [15]; 124% in test [16]; 107% in [17]; 114% in test [18]. The growth in test [19] was 111%.
For `COc1ccc(Br)c(C=O)c1`, the growth in [1] was 91.4%; in test [2], 84.5%; in test [3], 89.8%; in test [4] it was 67.4%; in test [5] it was 101%; in [6], 68.8%. Further, the growth in [7] was 98.2%; in [8] it was 92.6%; in [9], 69.3%; in test [10], 102%; in test [11], 88.1%; in test [12], 11.6%. Besides, the growth in test [20] is 66.2%; in test [14], 80.1%; in [15], 60.8%; in [16], 65.7%; in test [17], 30.5%; in test [18], 79.7%.
As for `CCCCCC/C=C\CCCCCCCCCc1cc(O)cc(OC)c1O`, the growth in [1] is 11.2%; in test [2], 24.2%; in test [3], 4.07% (active); in [4], 21.8%; in [5], 8.62% (active); in test [6], -45% (active). For the same compound, the growth in test [7] was -76.8% (active); in test [8], 16.8%; in [9], 10.6%; in test [10], -65.3% (active); in test [11], 26%; in [12], 7.81% (active). Further, the growth in test [13] is -43.1% (active); in [14] it was 22.7%; in test [15], 9.15% (active); in [16], 2.68% (active); in [17], -58.3% (active); in [18], -4.96% (active). The growth in test [19] was 27.3%.
On to `Nc1cc2c(cc1Cl)C(=O)c1ccccc1C2=O`, for which the growth in test [1] is 0.869% (active); in test [2] it was 12.7%; in test [3] it was 30.2%; in [4], 26.8%; in test [5] it was 0.87% (active); in test [6] it was -1.69% (active). Also, the growth is 65% in test [7]; 27.2% in test [8]; -19% (active) in test [9]; 76.2% in [10]; 67.7% in [11]; 72.4% in test [12]. In addition, the growth in test [20] is 64.7%; in test [14], 72.2%; in test [15] it was 44.5%; in [16] it was 35.4%; in test [17] it was -82% (active); in [18] it was 89.8%. In addition, the growth in test [19] is 85.3%.
With `OC1Cc2ccccc2C1`, the growth in test [1] was 90.2%; in test [2] it was 101%; in [3], 98.7%; in test [4], 95.7%; in test [5], 104%; in [6] it was 68.7%. Also, the growth in [7] was 92.6%; in test [8], 97.1%; in test [9], 98.7%; in test [10], 98.8%; in [11] it was 103%; in test [12], 48.3%. In addition, the growth in test [20] was 95.2%; in [14], 101%; in [15] it was 102%; in test [16], 95.2%; in test [17], 97.1%; in test [18], 90.9%.
Regarding `COc1ccc(NNS(=O)(=O)O)cc1`, the growth in test [1] was 98.3%; in [2], 95%; in [3], 116%; in [4], 85.1%; in test [5], 105%; in test [6] it was 80.3%. Also, the growth in test [7] is 96%; in test [8] it was 95.3%; in [9], 103%; in test [10], 104%; in test [11] it was 111%; in [12], 99.5%. The growth in test [20] was 104%; in test [14], 95.1%; in [15], 106%; in test [16], 92.5%; in test [17], 95.1%; in [19], 92.5%.
Turning to `CC(C)(N)CO[C@H]1C[C@H]2CC[C@@]1(C)C2(C)C`, the growth was 94.7% in test [1]; 88.5% in test [2]; 96.5% in test [3]; 106% in [4]; 97.8% in test [5]; 89.2% in [6]. Also, the growth in test [7] is 92.4%; in [8] it was 96.8%; in [9] it was 97.6%; in test [10], 109%; in test [11], 102%; in test [12] it was 123%. In addition, the growth in [20] was 97.1%; in test [14] it was 87.6%; in test [15] it was 91.5%; in test [16] it was 97.7%; in test [17], 99.4%; in test [18], 97.1%. Moreover, in [19], the growth was 90%.
Regarding `O=S(=O)(O)c1ccc(O)c(C2CCCCC2)c1`, the growth is 112% in test [1]; 98.4% in test [2]; 103% in test [3]; 87.4% in test [4]; 108% in test [5]; 93.2% in [6]. The growth in test [7] was 98.5%; in [8], 96.6%; in test [9] it was 91.1%; in test [10] it was 105%; in [11] it was 112%; in test [12] it was 123%. Also, the growth in test [13] was 112%; in [14], 105%; in test [15], 105%; in test [16] it was 100%; in test [17], 98.2%; in test [18], 99.3%.
